In PubChem BioAssay (NCATS):
Inconclusive results are not listed. Where a call stands in place of a potency, no number is given. The source made the active and inactive calls. The call rests on the fitted dose curve; in most records, active means well fitted curve in the direction sought with a large enough effect; inconclusive means small, poorly fitted or top-dose-only effect, or another doubt; inactive means no such curve, though single readings can be large; an effect the other way counts as inactive or inconclusive.

Test system: not listed separately
Assay: Cell Viability - LYMP2-026 (AID 989);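 further: cells exposed to compound for 24 h at 37 °C; nearly all actives have a fitted effect of over 50% in size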
Settings: LYMP2-026 lymphoblastoid cell viability, qHTS; series mostly up to 92.2 µM
Method in brief: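 Luminescent ATP signal (CellTiter-Glo, 30 min room temperature) measures viable lymphoblastoid cells after 24 hr compound treatment at 37 C. Decreased ATP reflects acute toxicity; AC50 values come from Hill-equation modeling.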

Row | Compound | outcome
1 | COc1ccc(C(=O)c2ccccc2)c(O)c1 | inactive
2 | NC(=O)c1ccccc1O | inactive
3 | CCCCC(CC)COC(=O)c1ccc(N(C)C)cc1 (configuration not stated) | inactive
4 | CCOc1ccccc1C(N)=O | inactive
5 | O=C(O)c1ccc(S(=O)(=O)N(Cl)Cl)cc1 | inactive
6 | CCCN(CCC)S(=O)(=O)c1ccc(C(=O)O)cc1 | inactive
7 | OC[C@H]1O[C@@H]2O[C@H]3[C@H](O)[C@@H](O)[C@@H](O[C@H]4[C@H](O)[C@@H](O)[C@@H](O[C@H]5[C@H](O)[C@@H](O)[C@@H](O[C@H]6[C@H](O)[C@@H](O)[C@@H](O[C@H]7[C@H](O)[C@@H](O)[C@@H](O[C@H]8[C@H](O)[C@@H](O)[C@@H](O[C@H]1[C@H](O)[C@H]2O)O[C@@H]8CO)O[C@@H]7CO)O[C@@H]6CO)O[C@@H]5CO)O[C@@H]4CO)O[C@@H]3CO | inactive
8 | NCCNc1cccc2ccccc12 | inactive
9 | C=C[C@H]1CN2CC[C@H]1C[C@@H]2[C@@H](O)c1ccnc2ccc(OC)cc12 | inactive
10 | COc1cc([C@H]2Oc3cc([C@H]4Oc5cc(O)cc(O)c5C(=O)[C@@H]4O)ccc3O[C@@H]2CO)ccc1O | inactive
11 | C/C=C/c1ccc(O)c(OC)c1 | inactive
12 | CCOc1ccc(NC(C)=O)cc1 | inactive

Target: Alpha-galactosidase A (Homo sapiens) (UniProt P06280)
Assay: Counterscreen for Glucocerebrosidase Inhibitors: qHTS Assay for Human alpha-Galactosidase at pH 4.5 (AID 992)
Settings: purified enzyme, fluorogenic substrate; series mostly up to 76.9 µM
Method in brief: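 Read-out is 4-methylumbelliferone fluorescence (365 nm excitation, 440 nm emission) after a pH 10 NaOH/glycine stop. Reactions held 2 nM enzyme and 80 uM substrate at pH 4.5 for 20 min at room temperature.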

Sequence of Alpha-galactosidase A (Homo sapiens) (P06280 whole entry, looked up): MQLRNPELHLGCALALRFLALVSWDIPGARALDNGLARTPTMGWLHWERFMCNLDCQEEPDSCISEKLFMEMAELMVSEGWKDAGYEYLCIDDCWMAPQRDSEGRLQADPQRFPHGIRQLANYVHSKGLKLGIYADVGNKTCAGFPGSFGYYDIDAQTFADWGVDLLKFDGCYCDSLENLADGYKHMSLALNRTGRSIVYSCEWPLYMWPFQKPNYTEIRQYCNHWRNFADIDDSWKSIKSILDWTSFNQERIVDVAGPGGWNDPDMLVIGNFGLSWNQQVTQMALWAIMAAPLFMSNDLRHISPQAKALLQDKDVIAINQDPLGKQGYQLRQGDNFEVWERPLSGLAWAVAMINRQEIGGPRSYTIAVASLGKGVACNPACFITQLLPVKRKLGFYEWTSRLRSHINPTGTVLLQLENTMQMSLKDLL

Row | Compound | outcome
13 | NS(=O)(=O)Cc1noc2ccccc12 | inactive
14 | CN=C(N)NCCC[C@H](N)C(=O)O | inactive
15 | CN1CCC[C@@H]1CCO[C@](C)(c1ccccc1)c1ccc(Cl)cc1 | inactive
16 | CN(C)CCC[C@@]1(c2ccc(F)cc2)OCc2cc(C#N)ccc21 | inactive
17 | CC(C)(C)NC[C@H](O)COc1nsnc1N1CCOCC1 | inactive
18 | NC(N)=NCc1cccc(I)c1 | inactive

Test system: not listed separately
Assay: Cell Viability - LYMP1-002 - Assay at 24 hr (AID 993)
Settings: LYMP1-002 lymphoblastoid cells viability; series mostly up to 92.2 µM
Method in brief: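 Cells plated 2500/well, 5 hr 37 C; compounds added, 24 hr 37 C; CellTiter-Glo added, 30 min RT; luminescence read. Tetraoctylammonium bromide positive control. Hill-equation AC50.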

Row | Compound | outcome
19 | COc1ccc(C(=O)c2ccccc2)c(O)c1 | inactive
20 | COc1ccc(C(Cl)=C(c2ccc(OC)cc2)c2ccc(OC)cc2)cc1 | inactive
21 | NC(=O)c1ccccc1O | inactive
22 | CCCCC(CC)COC(=O)c1ccc(N(C)C)cc1 (configuration not stated) | inactive
23 | CCOc1ccccc1C(N)=O | inactive
24 | O=C(O)c1ccc(S(=O)(=O)N(Cl)Cl)cc1 | inactive
25 | CCCN(CCC)S(=O)(=O)c1ccc(C(=O)O)cc1 | inactive
26 | OC[C@H]1O[C@@H]2O[C@H]3[C@H](O)[C@@H](O)[C@@H](O[C@H]4[C@H](O)[C@@H](O)[C@@H](O[C@H]5[C@H](O)[C@@H](O)[C@@H](O[C@H]6[C@H](O)[C@@H](O)[C@@H](O[C@H]7[C@H](O)[C@@H](O)[C@@H](O[C@H]8[C@H](O)[C@@H](O)[C@@H](O[C@H]1[C@H](O)[C@H]2O)O[C@@H]8CO)O[C@@H]7CO)O[C@@H]6CO)O[C@@H]5CO)O[C@@H]4CO)O[C@@H]3CO | inactive
27 | NCCNc1cccc2ccccc12 | inactive
28 | C=C[C@H]1CN2CC[C@H]1C[C@@H]2[C@@H](O)c1ccnc2ccc(OC)cc12 | inactive
29 | Oc1ccc(Cl)cc1Cc1cc(Cl)ccc1O | inactive
30 | COc1cc([C@H]2Oc3cc([C@H]4Oc5cc(O)cc(O)c5C(=O)[C@@H]4O)ccc3O[C@@H]2CO)ccc1O | inactive
31 | C/C=C/c1ccc(O)c(OC)c1 | inactive
32 | CCOc1ccc(NC(C)=O)cc1 | inactive

Test system: not listed separately
Assay: Cell Viability - LYMP1-002 - Assay at 40 hr (AID 994); further: nearly all actives have a fitted effect of over 60% in size; further: potency means the concentration at half of the fitted maximal effect
Settings: LYMP1-002 lymphoblastoid cell viability; series mostly up to 92.2 µM
Method in brief: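 Luminescent ATP signal served as the viability readout, with decreases taken as toxicity. Cells were treated with compounds across a concentration range for 40 hours at 37 C, and AC50 values came from standard Hill modeling.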

Row | Compound | Potency
33 | COc1ccc(C(=O)c2ccccc2)c(O)c1 | inactive
34 | COc1ccc(C(Cl)=C(c2ccc(OC)cc2)c2ccc(OC)cc2)cc1 | inactive
35 | NC(=O)c1ccccc1O | inactive
36 | CCCCC(CC)COC(=O)c1ccc(N(C)C)cc1 (configuration not stated) | inactive
37 | CCOc1ccccc1C(N)=O | inactive
38 | O=C(O)c1ccc(S(=O)(=O)N(Cl)Cl)cc1 | inactive
39 | CCCN(CCC)S(=O)(=O)c1ccc(C(=O)O)cc1 | inactive
40 | Oc1c(Cl)cc(Cl)c(Cl)c1Cc1c(O)c(Cl)cc(Cl)c1Cl | 31.6 µM (active)
41 | OC[C@H]1O[C@@H]2O[C@H]3[C@H](O)[C@@H](O)[C@@H](O[C@H]4[C@H](O)[C@@H](O)[C@@H](O[C@H]5[C@H](O)[C@@H](O)[C@@H](O[C@H]6[C@H](O)[C@@H](O)[C@@H](O[C@H]7[C@H](O)[C@@H](O)[C@@H](O[C@H]8[C@H](O)[C@@H](O)[C@@H](O[C@H]1[C@H](O)[C@H]2O)O[C@@H]8CO)O[C@@H]7CO)O[C@@H]6CO)O[C@@H]5CO)O[C@@H]4CO)O[C@@H]3CO | inactive
42 | NCCNc1cccc2ccccc12 | inactive
43 | C=C[C@H]1CN2CC[C@H]1C[C@@H]2[C@@H](O)c1ccnc2ccc(OC)cc12 | inactive
44 | COc1cc([C@H]2Oc3cc([C@H]4Oc5cc(O)cc(O)c5C(=O)[C@@H]4O)ccc3O[C@@H]2CO)ccc1O | inactive
45 | C/C=C/c1ccc(O)c(OC)c1 | inactive
46 | CCOc1ccc(NC(C)=O)cc1 | inactive

Target: alpha-glucosidase (Oryza sativa, rice) (UniProt Q653V4)
Assay: Counterscreen for Glucocerebrosidase Inhibitors: qHTS Assay for Rice alpha-Glucosidase at pH 5.0 (AID 997)
Settings: rice alpha-glucosidase enzyme activity; series mostly up to 76.9 µM
Method in brief: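 Rice alpha-glucosidase (4 nM final) with 400 uM 4-methylumbelliferyl-alpha-D-glucopyranoside in citrate buffer pH 5.0, 20 min at room temperature, stopped at pH 10; fluorescence 365/440 nm, compounds 0.7 nM–77 uM, AC50 from Hill fits.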

Row | Compound | outcome
47 | NS(=O)(=O)Cc1noc2ccccc12 | inactive
48 | CN=C(N)NCCC[C@H](N)C(=O)O | inactive
49 | CN1CCC[C@@H]1CCO[C@](C)(c1ccccc1)c1ccc(Cl)cc1 | inactive
50 | CN(C)CCC[C@@]1(c2ccc(F)cc2)OCc2cc(C#N)ccc21 | inactive
51 | CC(C)(C)NC[C@H](O)COc1nsnc1N1CCOCC1 | inactive
52 | NC(N)=NCc1cccc(I)c1 | inactive
